Screens as filed in PubChem.
In the library only some 4.3% were active in any assay of this set; here they are far more common.
UBC13 inh: UBC13 polyubiquitin chain formation inhibitors, primary screen, biochemical, TR-FRET, uHTS; 330,000 compounds, 0.47% hits; Ubiquitin-conjugating enzyme E2 N (Homo sapiens), P61088; inhibition, % at 20 µM; AID 485273, 2010; in the data active means inhibition above about 45%, passing the limit was not always enough; inconclusive means no clear call, values can overlap the other calls
Target sequence (P61088 whole entry, looked up): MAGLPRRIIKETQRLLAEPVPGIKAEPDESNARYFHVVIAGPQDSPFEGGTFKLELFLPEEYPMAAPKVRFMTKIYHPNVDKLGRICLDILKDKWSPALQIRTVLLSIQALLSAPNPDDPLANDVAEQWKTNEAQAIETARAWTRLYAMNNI
NALP1 inh: NALP1 inflammasome inhibitors in reconstituted yeast, colorimetric, S. cerevisiae, triplicate retest. inhibition, % at 10 µM. S. cerevisiae NALP1/ASC/caspase-1 growth, X-gal OD620, 72 h. AID 2071, 2009. 280,000 compounds, 0.61% hits; in the data active means inhibition mostly above about 24%, no sharp cut-off; inactive means mostly below about 32%
GRIN3A LBD mod: binders of NR3A ligand-binding domain, primary screen, biophysical, differential scanning fluorimetry, uHTS; Glutamate receptor ionotropic, NMDA 3A (GRIN3A) ligand-binding domain; NR3A LBD differential scanning fluorimetry, Tm shift; 0% = protein alone, 100% = glycine-bound protein; Tm shift relative to glycine control, % at 25 µM; 340,000 compounds, 2.5% hits; AID 1259313, 2017;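 active means melting temperature shift of at least 10% of the positive control shift, at one fixed dose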
dFosB act: activators of delta FosB homodimer, primary screen, biochemical, fluorescence polarization, TAMRA-CDK5 oligo, single point; Protein FosB (Mus musculus), P13346; purified delta FosB; percent of positive-control signal above neutral wells; activation, % at 25 µM; 340,000 compounds, 0.99% hits; AID 493131, 2011;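 active means mean activation above about 17%, with every replicate also reaching it, limit read from the data, passing the limit was not always enough; inconclusive means only one of the two conditions met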
Yeast superoxide: reduction of superoxide in aged yeast, primary screen, HTS; S. cerevisiae aged cells, superoxide DHE fluorescence; hits give low values; superoxide response (% of plate mean), % at 10 µM; 330,000 compounds, 0.18% hits;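 active means superoxide response under a set limit, about three screen SD below normal, cut at about 65% in these data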;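 further: yeast aged for seven days with compound at 30 °C before DHE staining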
Numbers stand for hits.

Cc1ccc(-n2c(C)cc(C(=O)COc3cccnc3[N+](=O)[O-])c2C)cc1 was read as UBC13 inh inactive, GRIN3A LBD mod inactive, dFosB act inactive and Yeast superoxide inactive.
For CC(=O)c1ccc(NC(=O)Nc2cccc(Cl)c2)cc1 the results were UBC13 inh inactive, NALP1 inh inactive, GRIN3A LBD mod 35, dFosB act inactive and Yeast superoxide inactive.
For COc1cc(OC)c(C(=O)Nc2ccc(S(=O)(=O)N3CCCCC3)cc2)cc1OC the results were UBC13 inh inactive, GRIN3A LBD mod inactive, dFosB act inactive and Yeast superoxide inactive.
For COc1ccccc1-c1coc2c(CN3CCCC(C)C3)c(O)ccc2c1=O (stereo not given) the results were UBC13 inh inactive, NALP1 inh inactive, GRIN3A LBD mod inactive, dFosB act inactive and Yeast superoxide inactive.
`O=C(COc1ccccc1)Nc1cccc(-c2nc3ccccc3[nH]2)c1` gave UBC13 inh inactive, NALP1 inh inactive, GRIN3A LBD mod inactive, dFosB act inactive and Yeast superoxide inactive.
For O=C(/C=C/c1ccc2c(c1)OCO2)c1ccc(O)cc1O the results were GRIN3A LBD mod 32 and dFosB act inactive.
CN(C(=O)CSc1nc2ccccc2n1CCc1ccccc1)C1CCS(=O)(=O)C1 (stereo not given) was read as UBC13 inh inactive, NALP1 inh inactive, GRIN3A LBD mod 14, dFosB act inactive and Yeast superoxide inactive.
For CCOC(=O)c1c(N)sc2c(NC(C)=O)cccc12 the results were UBC13 inh inactive, NALP1 inh inactive, GRIN3A LBD mod 31.0, dFosB act inactive and Yeast superoxide inactive.
Screening CC(=O)c1c(-c2ccccc2)c2cc(Cl)ccc2[nH]c1=O returned UBC13 inh inactive, NALP1 inh 30, GRIN3A LBD mod inactive, dFosB act inactive and Yeast superoxide inactive.
COc1ccc(/C=C/c2ccc3cccc(O)c3n2)cc1Br was read as UBC13 inh inactive, NALP1 inh inactive, GRIN3A LBD mod 37, dFosB act inactive and Yeast superoxide inactive.
For CSc1cccc(NC(=O)Nc2ccc(Cl)cc2)c1 the results were UBC13 inh inactive, NALP1 inh inactive, GRIN3A LBD mod 29, dFosB act inactive and Yeast superoxide inactive.
`COc1cccc2sc(N(CCN(C)C)C(=O)/C=C/c3cccs3)nc12` gave UBC13 inh inactive, NALP1 inh inactive, GRIN3A LBD mod inactive, dFosB act inactive and Yeast superoxide inactive.
For COc1ccc(NC(=O)CCS(=O)(=O)c2ccc(Cl)cc2)cc1 the results were UBC13 inh inactive, NALP1 inh inactive, GRIN3A LBD mod inactive, dFosB act inactive and Yeast superoxide inactive.
For O=C(Nc1cccc(Cl)c1)N1CCCCCC1 the results were UBC13 inh inactive, NALP1 inh inactive, GRIN3A LBD mod inactive, dFosB act inactive and Yeast superoxide inactive.
Screening CCOc1ccc(S(=O)(=O)NCCC(=O)NCCOc2ccccc2)cc1 returned UBC13 inh inactive, GRIN3A LBD mod 65, dFosB act inactive and Yeast superoxide inactive.
N#Cc1c(Cl)nc(-c2ccncc2)nc1-c1ccccc1 was read as UBC13 inh inactive, NALP1 inh inactive, GRIN3A LBD mod 11, dFosB act inactive and Yeast superoxide inactive.
Screening COc1ccc(C(=O)N/N=C/c2cc3ccccc3[nH]c2=O)cc1 returned UBC13 inh inactive, NALP1 inh inactive, GRIN3A LBD mod 18.1, dFosB act inactive and Yeast superoxide inactive.
Cc1nc(SCC(=O)N2CCCCCC2)c2c(=O)n(C)c(=O)n(CC(C)C)c2n1 was read as GRIN3A LBD mod inactive and dFosB act inactive.
O=C(Cc1ccc([N+](=O)[O-])cc1)Nc1cccc(C(=O)N2CCCCC2)c1 was read as UBC13 inh inactive, GRIN3A LBD mod inactive, dFosB act inactive and Yeast superoxide inactive.
For COc1ccc(OCC(=O)N/N=C(\C)c2ccc(OC)cc2)cc1 the results were UBC13 inh inactive, NALP1 inh inactive, GRIN3A LBD mod inactive, dFosB act inactive and Yeast superoxide inactive.
Cc1c(Cl)cccc1N(Cc1ccc(C(=O)O)cc1)S(=O)(=O)c1ccccc1 was read as UBC13 inh inactive, NALP1 inh inactive, GRIN3A LBD mod 12.8, dFosB act inactive and Yeast superoxide inactive.
